# Structures can show the parent of a compound that is named as a salt.
# Columns and labels:
# Conditions in all cases: incubation time: 27 h, anaerobic, 37 °C;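 for the amine columns active = adjusted P below 0.05 in both replicates with a change the same way and a mean fold change under 0.8 or over 1.25; inactive = the rest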
# [1] = system: Clostridium sporogenes DSM 1664; assay: growth (OD595) fold change vs plate DMSO controls (fold change (ratio)); higher = more growth
# Summary of the method: (§1)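 The measure reported is growth, taken as fold change against the median of DMSO controls on the same plate. Anaerobic mGAM cultures in 96-well plates (27 h, 37 °C) were read at 595 nm, blank-subtracted, corrected for compound background using 20 µM compound solutions in water, and multiplied by a calibration factor of 5 to give OD. Any fold change above 1.5 became NA, and 2 biological replicates were averaged.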
# [2] = system: Escherichia coli IAI1; assay: as above
# Summary of the method: as §1
# [3] = system: Klebsiella aerogenes DSM 30053; assay: as above
# Summary of the method: as §1
# [4] = system: Ruminococcus gnavus DSM 108212; assay: as above
# Summary of the method: as §1
# [5] = system: Klebsiella aerogenes DSM 30053; assay: fold change of Histamine concentration vs plate DMSO controls (fold change (ratio)); higher = more amine produced, active = hit call of the paper (significant change in both replicates, either direction)
# Summary of the method: (§2)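 Each value is the fold change relative to DMSO-only wells on the same plate. Four gut bacterial strains were grown anaerobically in mGAM at 37 °C for 27 h in 80 µL wells, starting at OD 0.1 before a 1:1 dilution, with compounds at 20 µM final (sweeteners 50 µM). Whole cultures were extracted with cold acetonitrile/methanol containing 0.1% formic acid, centrifuged, and amines were quantified by LC–triple-quadrupole MS (dynamic MRM) against external calibration curves with within-batch drift correction. Values are means of 2 biological replicates.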
# [6] = system: Clostridium sporogenes DSM 1664; assay: fold change of Tryptamine concentration vs plate DMSO controls (fold change (ratio)); higher = more amine produced, active = hit call of the paper (significant change in both replicates, either direction)
# Summary of the method: as §2
# [7] = system: Ruminococcus gnavus DSM 108212; assay: as above
# Summary of the method: as §2
# [8] = system: Escherichia coli IAI1; assay: fold change of Putrescine concentration vs plate DMSO controls (fold change (ratio)); higher = more amine produced, active = hit call of the paper (significant change in both replicates, either direction)
# Summary of the method: as §2
# [9] = system: Klebsiella aerogenes DSM 30053; assay: as above
# Summary of the method: as §2
# [10] = system: Escherichia coli IAI1; assay: fold change of Cadaverine concentration vs plate DMSO controls (fold change (ratio)); higher = more amine produced, active = hit call of the paper (significant change in both replicates, either direction)
# Summary of the method: as §2
# [11] = system: Klebsiella aerogenes DSM 30053; assay: as above
# Summary of the method: as §2
# [12] = system: Ruminococcus gnavus DSM 108212; assay: fold change of 2-Phenylethylamine concentration vs plate DMSO controls (fold change (ratio)); higher = more amine produced, active = hit call of the paper (significant change in both replicates, either direction)
# Summary of the method: as §2
SMILES,growth [1],growth [2],growth [3],growth [4],fold change of Histamine concentration [5],fold change of Tryptamine concentration [6],fold change of Tryptamine concentration [7],fold change of Putrescine concentration [8],fold change of Putrescine concentration [9],fold change of Cadaverine concentration [10],fold change of Cadaverine concentration [11],fold change of 2-Phenylethylamine concentration [12]
CS(=O)(=O)c1ccc([C@@H](O)[C@@H](CF)NC(=O)C(Cl)Cl)cc1 [Florfenicol] (20 µM),0,0.0375,0.0697,0.306,0.0871 (active),0.0346 (active),0.122 (active),0.217 (active),0.459 (inactive),0.177 (active),0.508 (inactive),0.143 (active)
CCc1ccc(CCOc2ccc(CC3SC(=O)NC3=O)cc2)nc1 (stereo not given) [Pioglitazone] (20 µM),1.3,0.963,0.988,0.816,1 (inactive),0.918 (inactive),0.977 (inactive),1.02 (inactive),1.01 (inactive),0.968 (inactive),0.998 (inactive),0.904 (inactive)
CC(C)c1cc2c(cc1S(=O)(=O)O)[C@@]1(C)CCC[C@@](C)(C(=O)O)[C@@H]1CC2 [Ecabet sodium] (20 µM),1.16,1,1.01,0.982,0.974 (inactive),0.972 (inactive),1.01 (inactive),0.955 (inactive),1 (inactive),1.01 (inactive),0.991 (inactive),0.995 (inactive)
CN(CCOc1ccc(CC2SC(=O)NC2=O)cc1)c1ccccn1 (stereo not given) [Rosiglitazone hydrochloride] (20 µM),1.05,1.15,0.983,1.05,0.998 (inactive),1.06 (inactive),1.08 (inactive),1.17 (inactive),0.993 (inactive),0.926 (inactive),1.03 (inactive),1.12 (inactive)
CCCCC1=NC2(CCCC2)C(=O)N1Cc1ccc(-c2ccccc2-c2nnn[nH]2)cc1 [Irbesartan] (20 µM),1.11,1.03,1.01,1.21,1.05 (inactive),0.968 (inactive),0.947 (inactive),1.02 (inactive),1.01 (inactive),1.01 (inactive),0.995 (inactive),0.929 (inactive)
CC(C)NCC(O)c1cc(O)cc(O)c1 (stereo not given) [Metaproterenol sulfate] (20 µM),0.982,1.03,1.02,1.17,0.981 (inactive),1.03 (inactive),0.957 (inactive),1.03 (inactive),0.979 (inactive),0.974 (inactive),0.992 (inactive),0.938 (inactive)
CCN1CCN(C(=O)N[C@@H](C(=O)N[C@@H]2C(=O)N3[C@@H]2SC(C)(C)[C@@H]3C(=O)O)c2ccccc2)C(=O)C1=O [Piperacillin sodium salt] (20 µM),0,0.563,1.07,0,0.706 (inactive),0.0439 (active),0.0274 (active),1.17 (inactive),1.06 (inactive),1.84 (active),1.03 (inactive),0.0313 (active)
c1ccc(C2CN3CCSC3=N2)cc1 (stereo not given) [Tetramisole hydrochloride] (20 µM),0.855,0.574,1.07,0.976,1.04 (inactive),0.939 (inactive),1.01 (inactive),1.33 (inactive),1.03 (inactive),2 (active),0.992 (inactive),1.03 (inactive)
COc1cc(C)c(/C=C/C(C)=C/C=C/C(C)=C/C(=O)O)c(C)c1C [Acitretin] (20 µM),0.986,1.1,1.02,1.09,0.97 (inactive),0.967 (inactive),0.962 (inactive),1.18 (inactive),0.996 (inactive),0.971 (inactive),1.01 (inactive),0.99 (inactive)
O=C(CO)[C@@H](O)[C@H](O)[C@H](O)CO [D(-) Fructose] (50 µM),1.01,1.02,0.988,0.986,0.994 (inactive),0.929 (inactive),0.925 (inactive),1.04 (inactive),0.987 (inactive),1.07 (inactive),0.981 (inactive),0.919 (inactive)
CN(C)CCn1nnnc1SCC1=C(C(=O)O)N2C(=O)[C@@H](NC(=O)Cc3csc(N)n3)[C@H]2SC1 [Cefotiam hydrochloride] (20 µM),0,0.00521,1.05,0.248,1.27 (inactive),0.0154 (active),0.0411 (active),0.121 (active),1.08 (inactive),0.522 (active),1.14 (inactive),0.0464 (active)
COc1ccccc1OCC(O)COC(N)=O (stereo not given) [Methocarbamol] (20 µM),1.03,1,1.03,1.12,1.06 (inactive),1.02 (inactive),0.963 (inactive),0.998 (inactive),1.01 (inactive),0.986 (inactive),0.987 (inactive),0.95 (inactive)
COCC(=O)O[C@]1(CCN(C)CCCc2nc3ccccc3[nH]2)CCc2cc(F)ccc2[C@@H]1C(C)C [Mibefradil hydrochloride] (20 µM),1.05,0.996,1,0.967,0.954 (inactive),0.999 (inactive),0.925 (inactive),1.02 (inactive),1.01 (inactive),1.02 (inactive),1 (inactive),0.908 (inactive)
CCCNC(C)(C)COC(=O)c1ccccc1 [Meprylcaine hydrochloride] (20 µM),0.985,1.02,0.991,1.17,1.02 (inactive),1.01 (inactive),1.04 (inactive),1.01 (inactive),1 (inactive),1.04 (inactive),0.991 (inactive),1.01 (inactive)
O=C(O)Cc1csc(-c2ccc(Cl)cc2)n1 [Fenclozic acid] (20 µM),1.01,0.949,0.979,1.1,1.05 (inactive),1 (inactive),1.05 (inactive),1.01 (inactive),0.985 (inactive),0.986 (inactive),0.977 (inactive),1.1 (inactive)
OC[C@H]1O[C@@H](n2cnc3cncnc32)[C@H](O)[C@@H]1O [Nebularine] (20 µM),0.985,0.971,1.01,0.831,0.982 (inactive),0.874 (inactive),0.943 (inactive),0.795 (inactive),1.01 (inactive),0.943 (inactive),0.998 (inactive),0.946 (inactive)
CCCCN(CCCC)CCCOC(=O)c1ccc(N)cc1 [Butacaine] (20 µM),1.11,1.03,1.02,1,1.03 (inactive),0.973 (inactive),0.951 (inactive),0.955 (inactive),1.01 (inactive),1.02 (inactive),1 (inactive),0.913 (inactive)
OC[C@H]1OC(O)[C@H](O)[C@H](O)[C@@H]1O (stereo partly drawn) [D-allose] (50 µM),1.08,0.999,0.98,1.07,0.99 (inactive),1.02 (inactive),0.896 (inactive),1 (inactive),1.01 (inactive),1.07 (inactive),0.993 (inactive),0.886 (inactive)
CC(C)[N+](C)(CCOC(=O)C1c2ccccc2Oc2ccccc21)C(C)C [Propantheline bromide] (20 µM),1.03,0.986,1,0.994,1 (inactive),0.971 (inactive),0.96 (inactive),1.02 (inactive),0.992 (inactive),1.01 (inactive),0.996 (inactive),0.963 (inactive)
Nc1ccc(S(=O)(=O)NC(=O)c2ccccc2)cc1 [Sulfabenzamide] (20 µM),1.18,1.07,1.05,1.1,0.998 (inactive),1.07 (inactive),1.04 (inactive),0.947 (inactive),0.991 (inactive),0.967 (inactive),1.01 (inactive),1.09 (inactive)
CC(C(=O)O)c1ccc(N2CC=CC2)c(Cl)c1 (stereo not given) [Pirprofen] (20 µM),1.03,1.01,0.978,0.973,1.04 (inactive),0.987 (inactive),1.06 (inactive),1.04 (inactive),0.957 (inactive),0.95 (inactive),0.981 (inactive),1.15 (inactive)
CC(C)Cn1cnc2c(N)nc3ccccc3c21 [Imiquimod] (20 µM),1.1,0.977,1.02,0.323,0.998 (inactive),0.888 (inactive),0.149 (active),0.988 (inactive),1.02 (inactive),1.04 (inactive),1 (inactive),0.162 (active)
COc1cc2nc(N(C)CCCNC(=O)C3CCCO3)nc(N)c2cc1OC (stereo not given) [Alfuzosin hydrochloride] (20 µM),0.976,1.01,1.01,1.31,0.953 (inactive),1 (inactive),1.04 (inactive),0.976 (inactive),0.99 (inactive),1.01 (inactive),1.04 (inactive),1.04 (inactive)
CO[C@@]12[C@H](COC(N)=O)C3=C(C(=O)C(C)=C(N)C3=O)N1C[C@@H]1N[C@@H]12 [Mitomycin C] (20 µM),0.678,0.0414,0.824,0.291,1.15 (inactive),0.394 (active),0.153 (active),0.663 (inactive),0.968 (inactive),0.306 (active),0.995 (inactive),0.15 (active)
CC(C)(C)NCC(O)c1ccc(O)c(CO)c1 (stereo not given) [Salbutamol] (20 µM),1.05,0.99,1.03,0.843,1.08 (inactive),0.999 (inactive),1.03 (inactive),1.04 (inactive),1.02 (inactive),1 (inactive),0.998 (inactive),1.03 (inactive)

# Reference: the supplement of paper PMC12494721
